MEP2-GFP yeast = modulators of TOR pathway MEP2-GFP in S. cerevisiae; S. cerevisiae MEP2-GFP strain, flow cytometry GFP, 3 h; 100% = DMSO control level; actives 0.51% (n = 330,000); GFP response vs DMSO, % at 10 µM;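 active = GFP response versus DMSO above a set limit, roughly screen mean plus 3 SD, cut at about 180% in these data; inconclusive = fewer than 70 cells counted for a yeast strain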;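 also: median GFP fluorescence of the barcode-gated MEP2-GFP cells per well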
RPL19A-GFP yeast = modulators of TOR pathway RPL19A-GFP in S. cerevisiae; S. cerevisiae RPL19A-GFP strain, flow cytometry, 3 h; active compounds read low; percent response vs DMSO, % at 10 µM; actives 0.3% (n = 330,000); AID 2025;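 active = percent response vs DMSO below 50%; inconclusive = fewer than 70 events counted for the yeast strain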;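 also: median channel GFP fluorescence of the barcoded RPL19A-GFP strain; lower means less RPL19A-GFP as with rapamycin TOR inhibition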
LAP4 TOR yeast = modulators of TOR pathway LAP4-GFP in S. cerevisiae. S. cerevisiae LAP4-GFP multiplex, flow cytometry GFP, 3 h; median GFP as percent of DMSO wells. GFP response vs DMSO, % at 10 µM. actives 0.34% (n = 320,000). AID 2023;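 active = GFP response vs DMSO above a set limit, about the screen mean plus 3 SD, cut at about 150% in these data; inconclusive = under 70 cell events counted for the yeast strain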
AGP1 TOR yeast = modulators of TOR pathway AGP1-GFP in S. cerevisiae | actives 0.02% (n = 320,000) | S. cerevisiae AGP1-GFP multiplex flow cytometry, 3 h; GFP as percent of DMSO wells | GFP response vs DMSO, % at 10 µM | AID 2066;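 active = GFP response relative to DMSO above a set limit, near screen average plus 3 SD, cut at about 150% in these data; inconclusive = fewer than 70 cells counted for the yeast strain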;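 also: median GFP channel fluorescence of the gated AGP1 strain per well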
CIT2 TOR yeast = yeast TOR pathway CIT2-GFP modulation; actives 0.065% (n = 320,000); S. cerevisiae CIT2-GFP strain, flow cytometry, 3 h; 100 means same as DMSO wells; GFP response vs DMSO, % at 10 µM;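 active = GFP response relative to DMSO above a set limit, near the screen mean plus 3 SD, cut at about 150% in these data; inconclusive = Fewer than 70 cells measured for a yeast strain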;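 also: ratio of well median GFP fluorescence to mean of DMSO wells on the plate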
Each line names hits and unclear results; the compound was inactive in the other large screens; [ ] = dose if it differs, or a comment. Only some compounds are listed: those with a hit (about 0.93% of all), similar ones and a draw of the others.

CC1CCCN(C(=O)c2sc3cc([N+](=O)[O-])ccc3c2Cl)C1 (stereo unspecified)	none
COC(=O)c1ccccc1C(=O)N1CCOCCN(C(=O)c2ccccc2C(=O)OC)CCOCC1	MEP2-GFP yeast 188[may fluoresce violet], RPL19A-GFP yeast 31[may fluoresce violet], AGP1 TOR yeast inconclusive, CIT2 TOR yeast inconclusive
Cc1ccc(C(=O)NCCc2sc(C)nc2C)cc1	MEP2-GFP yeast 222[may fluoresce violet], RPL19A-GFP yeast 31[may fluoresce violet], AGP1 TOR yeast inconclusive, CIT2 TOR yeast inconclusive
O=C(c1ccc(Br)cc1)N(Cc1ccco1)C1CCS(=O)(=O)C1 (stereo unspecified)	RPL19A-GFP yeast 20[may fluoresce violet], AGP1 TOR yeast inconclusive, CIT2 TOR yeast inconclusive
O=C(NCCCN1CCOCC1)C(=O)N/N=C/c1ccc2c(c1)OCO2	MEP2-GFP yeast 298[may fluoresce violet], RPL19A-GFP yeast 47[may fluoresce violet], AGP1 TOR yeast inconclusive, CIT2 TOR yeast inconclusive
CC1=CCC(C(=O)O)C(C(=O)Nc2ccc(-c3nc4ccc(C)cc4s3)cc2)C1 (stereo unspecified)	MEP2-GFP yeast 620
O=C(CC1SC(=O)N(c2ccccc2)C1=O)Nc1ccccc1 (stereo unspecified)	none
COc1ccc(S(=O)(=O)N2CCN(C3CCCC(C)C3)CC2)cc1 (stereo unspecified)	none
CCCCCCC(=O)OCC(=O)c1ccc2c(c1)NC(=O)CO2	none
O=C(CSCc1ccccc1)N=Nc1c(O)[nH]c2ccccc12	none
O=C(CSc1ccccn1)N/N=C/c1ccccc1[N+](=O)[O-]	none
Cc1cccc(C)c1NC(=O)C1(N(Cc2ccco2)C(=O)c2ccccn2)CCCC1	MEP2-GFP yeast 277[may fluoresce violet], CIT2 TOR yeast inconclusive (no result: AGP1 TOR yeast)
COC(=O)c1c(C(=O)OC)c(-c2ccccc2)n2c1CS(=O)C2 (stereo unspecified)	MEP2-GFP yeast 355[may fluoresce violet], RPL19A-GFP yeast 41[may fluoresce violet], AGP1 TOR yeast inconclusive, CIT2 TOR yeast inconclusive
O=C(COc1ccc(OCc2ccccc2)cc1)NN=C1CCCC1	LAP4 TOR yeast 152
Cc1ccc(S(=O)(=O)N2CCOCC2)cc1NC(=O)COC(=O)c1cc(=O)[nH]c2ccccc12	none
O=C(CSc1nnc(-c2ccc(Br)o2)n1Cc1ccccc1)c1ccccc1F	none
CC(=O)Nc1c(NCC(C)C)c2ccccc2oc1=O	none
O=C(O)CC(NC(=O)/C(=C/c1ccccc1)NC(=O)c1ccccc1)c1ccccc1 (stereo unspecified)	MEP2-GFP yeast 261[may fluoresce violet], RPL19A-GFP yeast 37[may fluoresce violet], AGP1 TOR yeast inconclusive, CIT2 TOR yeast inconclusive
COCCN(C(=S)Nc1ccccc1OC)C1CCN(C(C)=O)CC1	none
O=C(NCc1n[nH]c(=S)n1Cc1ccccc1)c1ccccc1	none
Cc1cccc(NC(=O)CC2SC(=O)N(c3ccccc3)C2=O)c1 (stereo unspecified)	LAP4 TOR yeast 165
CCOC(=O)CN1C(=O)CSc2ccc(S(=O)(=O)N3CCOCC3)cc21	MEP2-GFP yeast 275[may fluoresce violet], RPL19A-GFP yeast 33[may fluoresce violet], AGP1 TOR yeast inconclusive, CIT2 TOR yeast inconclusive
O=[N+]([O-])c1ccc(N2N=C(c3ccccc3)CC2c2ccccc2O)cc1 (stereo unspecified)	MEP2-GFP yeast 299[may fluoresce violet], CIT2 TOR yeast inconclusive
COc1ccccc1NC(=S)N1CCC(NC(=O)c2ccco2)CC1	MEP2-GFP yeast inconclusive, RPL19A-GFP yeast 24[may fluoresce violet], AGP1 TOR yeast inconclusive, CIT2 TOR yeast inconclusive
O=C(NCCc1ccc(F)cc1)C(=O)Nc1cc2c3c(c1)CC(=O)N3CCC2	RPL19A-GFP yeast 46[may fluoresce violet], AGP1 TOR yeast inconclusive, CIT2 TOR yeast inconclusive
O=C1C2C3C=CC(C3)C2C(=O)N1CNc1ccc(O)cc1 (stereo unspecified)	none
CN1c2ccccc2N(C)C1(C)c1ccccc1	MEP2-GFP yeast 186[may fluoresce violet], RPL19A-GFP yeast 39[may fluoresce violet], CIT2 TOR yeast inconclusive
O=C1CCCN1Cc1ccccc1	none
COc1ccccc1CC1CC(=O)N(c2ccccc2)C1=O (stereo unspecified)	none
CCOC(=O)c1c(C)[nH]c(C)c1S(=O)(=O)NCCc1sccc1C	none
O=S(=O)(Nc1ccc(Cc2ccncc2)cc1)c1ccc(Cl)s1	none
Cc1ccccc1C(=O)NNC1=NCCC1	none (no result: RPL19A-GFP yeast)
Cn1ccnc1SCC(=O)Nc1cc(F)ccc1F	CIT2 TOR yeast 168[may fluoresce green]
COc1ccc(-n2c(N)c(C(=O)Nc3c(C)n(C)n(-c4ccccc4)c3=O)c3nc4ccccc4nc32)cc1	MEP2-GFP yeast 205, LAP4 TOR yeast 157
Cc1cc(C(=O)N2CCCC(N3CCN(c4cccc(Cl)c4)CC3)C2)nc(C)n1 (stereo unspecified)	MEP2-GFP yeast inconclusive, RPL19A-GFP yeast 39[may fluoresce violet], LAP4 TOR yeast inconclusive, AGP1 TOR yeast inconclusive, CIT2 TOR yeast inconclusive
CCc1nc2ccc(C(=O)N3CCN(c4ccc([N+](=O)[O-])cc4)CC3)cc2nc1CC	RPL19A-GFP yeast 24[may fluoresce violet], AGP1 TOR yeast inconclusive, CIT2 TOR yeast inconclusive
O=[N+]([O-])c1ccc(S(=O)(=O)N(CC(O)CN2CCCCC2)c2ccccc2)cc1 (stereo unspecified)	none
COc1ccc(OC)c(S(=O)(=O)N2CCN(c3ccccc3)CC2)c1	none
